Screens (PubChem)
Gal4-VP16 FLuc – VP16 counterscreen qHTS for inhibitors of ROR gamma transcriptional activity; AID 2546, 2010; 310,000 tested, 3.5% active; Potency, µM (top dose mostly 53.6 µM), without a hit: top-dose activity, negative = inhibition, actives largely listed as inhibitors; Drosophila S2 Gal4-VP16 UAS-luciferase, luminescence, 20 h;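 also: Gal4-VP16 expression switched on by copper sulfate through the metallothionein promoter; nearly all actives have a fitted effect of over 50% in size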
TDP1 cell CPT – qHTS for Inhibitors of human tyrosyl-DNA phosphodiesterase 1 (TDP1): qHTS in cells in presence of CPT; 420,000 tested, 12% active; chicken DT40 Tdp1-/-;hTDP1 cells + 20 nM CPT, ATP luminescence, 48 h; Potency, µM (doses to about 46.2 µM), for inactives: at the highest dose activity change, negative = growth inhibition, actives largely listed as inhibitors; also: nearly all actives have a fitted effect of over 55% in size
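Chicken DT40 Tdp1-/- cells stably complemented with human TDP1 were seeded at 400 cells/well in medium containing 20 nM camptothecin, exposed to pin-transferred compounds, and grown at 37 °C for at least 48 hr. Viability was read as ATP luminescence.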
ELG1 repair inh – qHTS screen for small molecules that inhibit ELG1-dependent DNA repair in human embryonic kidney (HEK293T) cells expressing luciferase-tagged ELG1 | HEK293T ELG1-luciferase reporter, luminescence, 16 h; DNA damage induced by 5-fluorouridine | Potency, µM (series often up to 46.1 µM), without a hit: at the top dose activity change, negative = inhibition, usual class: inhibitors | 330,000 tested, 2.3% active | AID 504467, 2011; also: nearly all actives have a fitted effect of over 55% in size
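Overnight (16 hr) co-exposure of 2,000 cells/well to 5-fluorouridine and compound at 37 °C preceded detection. Luciferase was quantified via ONE-Glo luminescence; loss of signal denotes inhibition.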
DT40 TDP1 no CPT – qHTS for Inhibitors of human tyrosyl-DNA phosphodiesterase 1 (TDP1): qHTS in cells in absence of CPT; 420,000 tested, 15% active; AID 686978, 2013; DT40 Tdp1-/- hTDP1 cells, no CPT, ATP luminescence, 48 h; Potency, µM (series often up to 46.2 µM), without a hit: at the top dose activity change, negative = growth inhibition, hits mostly inhibitors; also: nearly all actives have a fitted effect of over 55% in size
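Seeded 400 DT40-hTDP1 cells/well (vehicle DMSO, no 20 nM CPT); pinned compounds; ≥48 hr at 37 °C; CellTiter-Glo luminescence as viability measure.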
ALOX12 inh – Primary qHTS assay for inhibitors of human arachidonate 12S-lipoxygenase (ALOX12): Round 2; Polyunsaturated fatty acid lipoxygenase ALOX12 (Homo sapiens), P18054; purified 12hLO, xylenol orange hydroperoxide absorbance; Potency, µM (doses to about 108 µM), for inactives: at the top dose activity change, negative = inhibition, actives largely listed as inhibitors; 580,000 tested, 1.1% active
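Purified human 12hLO (150 nM final) in 25 mM Hepes, 0.01% Triton X-100, pH 7.0 was preincubated 15 min at room temperature with compound. Then 40 uM arachidonic acid was added, 30 min. Hydroperoxide was read by Fe-XO absorbance ratio 573/405 nm.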
RORg inh – qHTS for inhibitors of ROR gamma transcriptional activity. 310,000 tested, 5.4% active. Drosophila S2 Gal4-RORgamma UAS-luciferase reporter, 20 h. Potency, µM (highest dose often 53.6 µM), without a hit: at the highest dose activity change, negative = inhibition, actives largely listed as inhibitors. Nuclear receptor ROR-gamma (Mus musculus), P51450. AID 2551, 2010; also: nearly all actives have a fitted effect of over 60% in size
Target sequence (P51450 whole entry, looked up, the tested form may be a part): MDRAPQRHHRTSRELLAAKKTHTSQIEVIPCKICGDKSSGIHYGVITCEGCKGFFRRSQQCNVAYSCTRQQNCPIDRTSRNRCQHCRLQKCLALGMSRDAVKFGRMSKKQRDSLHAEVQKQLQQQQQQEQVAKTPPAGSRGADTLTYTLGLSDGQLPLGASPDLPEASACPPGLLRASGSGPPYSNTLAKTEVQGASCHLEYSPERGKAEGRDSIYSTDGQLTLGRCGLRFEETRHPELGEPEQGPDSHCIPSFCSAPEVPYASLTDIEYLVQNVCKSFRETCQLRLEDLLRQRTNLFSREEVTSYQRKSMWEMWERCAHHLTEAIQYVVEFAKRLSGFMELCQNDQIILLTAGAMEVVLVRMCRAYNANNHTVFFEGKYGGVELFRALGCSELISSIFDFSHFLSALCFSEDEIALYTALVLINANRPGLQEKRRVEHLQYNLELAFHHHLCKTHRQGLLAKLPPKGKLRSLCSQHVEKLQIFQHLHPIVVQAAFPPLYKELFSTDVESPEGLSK
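Compounds are pin-transferred onto Drosophila Schneider cells expressing a copper-inducible Gal4–ROR gamma transactivation domain fusion. After 1 hr, copper sulfate is added to 700 uM final; luciferase is read 20 hr later.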
An asterisk follows results filed as active; i = inactive; ? = inconclusive; · = no result given; [ ] = dose if it differs, or a comment. In the library only some 15% were active in any assay of this set; here they are far more common. Calls follow the shape of the dose curve; as a rule, active = well fitted curve in the direction sought with a large enough effect; inconclusive = small, poorly fitted or top-dose-only effect, or another doubt; inactive = no such curve, though single readings can be large; an effect the other way counts as inactive or inconclusive. % is scaled to controls: 0 for no effect and ±100 for the full control effect; potency is read from the fitted curve at half-maximal effect.

SMILES	Gal4-VP16 FLuc	TDP1 cell CPT	ELG1 repair inh	DT40 TDP1 no CPT	ALOX12 inh	RORg inh
O=C(CSc1nc2cc([N+](=O)[O-])ccc2n1-c1ccccc1)NCc1ccc2c(c1)OCO2	-42%	15µM*	12%	23µM*	-25%	32%
CCOc1ccccc1NC(=O)COC(=O)c1cn(CC)c2nc(C)ccc2c1=O	·	18µM*	·	?	0%	·
Brc1ccc(-c2nc(-c3ccccc3)no2)cc1	·	·	·	·	3%	·
COCCCN=C1NN=C(c2cc(C)n(Cc3ccccc3Cl)c2C)CS1	13%	?	?	2.3µM*	?	?
COc1cc(/C=C/c2ccc3cccc(O)c3n2)ccc1OC(C)=O	·	·	·	·	-22%	·
CC(Sc1ncnc2nc[nH]c12)C(=O)NCc1ccc(Cl)cc1 (stereo not given)	·	·	·	·	-15%	·
Cc1noc(C)c1-c1ccc2ncnc(NCc3ccc(-c4ccccc4)cc3)c2c1	1%	·	·	·	·	?
CCN(CC)CCN(C(=O)c1cc2ccccc2cc1OC)c1nc2ccc(OC)cc2s1	?	?	-4%	18µM*	-23%	-7%
O=C(CN1C(=O)NC(Cc2c[nH]c3ccccc23)C1=O)Nc1ccccc1F (stereo not given)	·	·	·	·	12%	·
COc1cccc2sc(N3CCN(C(=O)CS(=O)(=O)c4ccc(Cl)cc4)CC3)nc12	·	16µM*	·	18µM*	-27%	·
CCCCC1=NN(C(=O)c2cocc2C)C(O)(C(F)(F)F)C1 (stereo not given)	?	?	-12%	?	-6%	?
CCCCSc1nc(N)cc(N2CCCC(C(=O)N3CCOCC3)C2)n1 (stereo not given)	·	·	·	·	-19%	·
COc1ccc(-c2coc3cc(OCC(=O)Nc4nccs4)ccc3c2=O)cc1	·	·	·	·	13%	·
Cc1ccc(S(=O)(=O)c2nc(-c3ccc(F)cc3)oc2SCC(=O)c2ccccc2)cc1	·	?	·	?	2%	·
O=C(c1ccccn1)N1CCC(N(Cc2cccnc2)C2CCOCC2)CC1	·	·	·	·	38%	·
CCn1c(SCC(=O)N/N=C/c2ccc(OC)c(OC)c2)nc2ccccc21	0%[0.365 µM]	?	-5%	?	18%	21%
CCn1ccc(C(=O)N2CC(N(C3CCOCC3)S(C)(=O)=O)C2)n1	·	·	·	·	15%	·
COc1ccc(OC)c(/C=C/C(=O)OCC(=O)N2C(C)CCCC2C)c1 (stereo not given)	·	?	21µM*	10µM*	-2%	·
CCOC(=O)c1cc(-c2ccc(C)cc2)n(CC(=O)Nc2ccc(OC)c(Cl)c2)c1C	·	18µM*	·	16µM*	0%	·
COc1cccc(C(=O)/C=C/c2ccc(N3CCCCC3)c([N+](=O)[O-])c2)c1	1%	18µM*	1%	?	-4%	10%
O=[N+]([O-])c1ccc2c(c1)/C(=N\O)c1ccccc1-2	-12%	?	-2%	?	218%	-3%
COc1ccc(C2CC(c3ccc(Br)cc3)=NN2C(=O)CN2CCCC2)cc1 (stereo not given)	5%	?	?	12µM*	29%	15%
COc1ccc(S(=O)(=O)N2CCCCCC2)cc1C(=O)N1CCN(c2ccccc2C)CC1	·	?	?	21µM*	-12%	·
CCc1nc2ccc(C(=O)NCCC(C)C)cn2c1N(CC)CCOC	·	?	·	21µM*	2%	·
CCC1CCc2sc(C(=O)NC3CC3)cc2C1 (stereo not given)	·	·	·	·	23%	·
